# Measured values taken from PubChem BioAssay (Tox21).
# Inconclusive results are not listed. Where a call stands in place of a potency, no number is given. Calls of active or inactive are those of the source. Unless noted, calls follow the shape of the full dose curve.
# Legend:
# [1] = Nuclear factor erythroid 2-related factor 2/antioxidant responsive element (Nrf2/ARE) small molecule agonists: qHTS cell viability counter screen in human keratinocytes (AID 1919968; active = well fitted curve in the direction sought with a large enough effect in the repeat runs; an effect the other way counts as inactive or inconclusive; also: nearly all actives have a fitted effect of over 55% in size; also: potency is read from the fitted curve at half-maximal effect)
# Summary of the method: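 Cells of the KeratinoSens line were plated at 1,500 per well and left for 5 h before compound transfer from DMSO stocks. After a 23 h incubation (37 C, 5% CO2), CellTiter-Fluor was added. Signal was taken as fluorescence intensity 1 h later.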
# [2] = Nuclear factor erythroid 2-related factor 2/antioxidant responsive element (Nrf2/ARE) small molecule agonists: luciferase reporter gene qHTS assay in human keratinocytes (AID 1919969); also: nearly all actives have a fitted effect of over 35% in size; also: potency is read from the fitted curve at half-maximal effect
# [3] = target: Gonadotropin-releasing hormone receptor (Homo sapiens) (UniProt P30968); test: Human gonadotropin-releasing hormone receptor (GnRHR) small molecule agonists, calcium flux assay in GnRHR-HEK293 cells (AID 1920063); also: nearly all actives have a fitted effect of over 35% in size; also: potency is read from the fitted curve at half-maximal effect
# Summary of the method: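 Compounds dissolved in DMSO are pin-transferred onto dye-loaded GnRHR-HEK293 cells, which were seeded 18 h before at 37 C/5% CO2. Calcium signal is read as fluorescence intensity at 1 s intervals for 3 min.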
# [4] = target: KiSS-1 receptor (Homo sapiens) (UniProt Q969F8); test: Human kisspeptin (KISS1R) small molecule agonists, calcium flux assay in KISS1R-HEK293 cells (AID 1920064; active = well fitted curve in the direction sought with a large enough effect in the repeat runs; an effect the other way counts as inactive or inconclusive)
# Summary of the method: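 Cell line: HEK293, stable human KISS1R. Dye loading 1 h at 37 C after 18 h culture. Read: kinetic fluorescence, 480/540 nm, 3 min at 1 s intervals.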
# [5] = G protein-coupled receptor (GPCR) small molecule agonists, calcium flux assay: HEK293 wild type cell line counter screen (AID 1920065)
# Summary of the method: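 Tox21 10K compounds, 15 concentrations each in triplicate, pin-transferred in DMSO onto dye-loaded cells; kinetic read at 480/540 nm for 3 min, 1 s intervals.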
# [6] = p53 small molecule agonists, cell-based qHTS assay with human liver microsomes (AID 1963577); also: potency is read from the fitted curve at half-maximal effect;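 as to activation: p53 response element beta-lactamase reporter cells with liver microsomes plus NADPH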
# Summary of the method: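 In this qHTS, p53 response-element beta-lactamase cells receive test compound together with a microsome/NADPH activating system (0.5 mg/mL final each) and are incubated 16 h at 37 C before LiveBLAzer fluorescence detection.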
# [7] = p53 small molecule agonists, cell-based qHTS assay with rat liver microsomes (AID 1963578)
# Summary of the method: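 Agonist mode in p53RE-bla reporter cells, with compounds co-incubated 16 h at 37 C alongside 0.5 mg/mL rat liver microsomes and 0.5 mg/mL NADPH (final), followed by a 2 h LiveBLAzer detection step.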
# [8] = p53 small molecule agonists, cell-based qHTS assay with rat liver microsomes: qHTS cell viability counter screen (AID 1963580); also: nearly all actives have a fitted effect of over 45% in size
# Summary of the method: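 Cytotoxicity counter screen: intracellular ATP measured by CellTiter-Glo luminescence in the same wells as the beta-lactamase reporter read, on HCT-116 p53RE-bla cells exposed 16 h at 37 C to compounds with rat liver microsomes and NADPH, each 0.5 mg/mL final.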
# [9] = target: 5-hydroxytryptamine receptor 2A (Homo sapiens) (UniProt P28223); test: 5-hydroxytryptamine receptor 2A (HTR2A) small molecule antagonists, cell-based qHTS assay (AID 1963586); also: nearly all actives have a fitted effect of over 45% in size; also: potency is read from the fitted curve at half-maximal effect
# Summary of the method: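 CHO cells stably expressing human HTR2A were plated for 18 h at 37 C, then loaded with calcium dye for 1 h. Compounds were preincubated 5 min at room temperature before DOI (4 nM solution) was added. Kinetic fluorescence was read for 3 min.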
# [10] = target: 5-hydroxytryptamine receptor 2A (Homo sapiens) (UniProt P28223); test: 5-hydroxytryptamine receptor 2A (HTR2A) small molecule agonists, cell-based qHTS assay (AID 1963587); also: nearly all actives have a fitted effect of over 30% in size; also: potency is read from the fitted curve at half-maximal effect
# Summary of the method: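 CHO cells stably expressing human HTR2A, plated 18 h, loaded with calcium dye 1 h at 37 C. Agonist mode: compounds added and intracellular calcium fluorescence recorded kinetically for 2 min at 1 sec intervals.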
# [11] = target: Muscarinic acetylcholine receptor M1 (Homo sapiens) (UniProt P11229); test: Cholinergic receptor muscarinic 1 (CHRM1) small molecule antagonists, cell-based qHTS assay (AID 1963588); also: nearly all actives have a fitted effect of over 40% in size; also: potency is read from the fitted curve at half-maximal effect
# Summary of the method: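 Compounds were tested at 15 concentrations in three independent runs. Dye-loaded CHRM1-CHO cells were exposed 5 min at room temperature before stimulation by acetylcholine added at 50nM. Intracellular calcium was read kinetically on FDSS for 3 min.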
# [12] = target: Muscarinic acetylcholine receptor M1 (Homo sapiens) (UniProt P11229); test: Cholinergic receptor muscarinic 1 (CHRM1) small molecule agonists, cell-based qHTS assay (AID 1963589); also: nearly all actives have a fitted effect of over 35% in size
# Summary of the method: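 Homogeneous fluorescence calcium flux, agonist mode. Human M1-expressing CHO cells; compound dosed at 15 concentrations, three independent runs; signal sampled every 1 sec.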
# [13] = target: Beta-2 adrenergic receptor (Homo sapiens) (UniProt P07550); test: Adrenergic beta2 receptor (ADRB2) small molecule antagonists, cell-based qHTS assay (AID 1963592); also: nearly all actives have a fitted effect of over 50% in size; also: potency is read from the fitted curve at half-maximal effect
# Summary of the method: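 Assay format: CHO-ADRB2 cells, 18-20hr seeding at 37C/5% CO2, then compound plus 1nM isoproterenol agonist mix for 0.5hr RT. Homogeneous time-resolved fluorescence cAMP detection after 1hr, expressed as 665/615 nm ratio.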
# [14] = target: D(2) dopamine receptor (Homo sapiens) (UniProt P14416); test: Dopamine D2 receptor (DRD2) small molecule agonists, cell-based qHTS assay (AID 1963594); also: nearly all actives have a fitted effect of over 35% in size; also: potency is read from the fitted curve at half-maximal effect
# Summary of the method: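 HEK293 cells stably expressing human DRD2, pre-treated with PDE inhibitor Ro20-1724 (0.1 mM final) and compound 10 min at room temperature, then stimulated with NKH477 (200nM […]) for 30 min. cAMP read by HTRF (665/620 nm).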
# [15] = target: D(2) dopamine receptor (Homo sapiens) (UniProt P14416); test: Dopamine D2 receptor (DRD2) small molecule antagonists, cell-based qHTS assay (AID 1963595; active = well fitted inhibition curve with a large enough effect in the signal ratio in the repeat runs, with a control signal flat; the % refers to the signal ratio; also: potency is read from the fitted curve at half-maximal effect)
# Summary of the method: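 In this cell-based antagonist screen, compounds act for 10 min at room temperature before a 30 min challenge with 12 nM quinpirole and 200 nM NKH477. cAMP is quantified by HTRF competition in DRD2-HEK293 cells containing 0.1 mM Ro20-1724.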
# [16] = p53 small molecule agonists, cell-based qHTS assay (AID 1963582; active = well fitted activation curve with a large enough effect in the signal ratio in the repeat runs, not every such curve was filed as active; the % refers to the signal ratio)
# Summary of the method: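 16 h compound exposure (37 C) of p53 response element–bla cells, preceded by 5 h recovery at 37 C/5% CO2; read-out via LiveBLAzer B/G FRET substrate, 2 h RT, fluorescence intensity.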
# [17] = cAMP Responsive Elements (CRE) small molecule agonists, cell-based qHTS assay (AID 1963590)
# Summary of the method: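 HEK 293T cells stably bearing CRE-bla were plated at 2,000 cells per well and rested 18 h. Compounds, positive controls or DMSO were added for 3 h at 37 C. LiveBLAzer B/G substrate was then loaded for 2 h at room temperature.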
# [18] = cAMP Responsive Elements (CRE) small molecule antagonists, cell-based qHTS assay (AID 1963591; active = well fitted inhibition curve with a large enough effect in the signal ratio in the repeat runs, not every such curve was filed as active; the % refers to the signal ratio)
# Summary of the method: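 First, CRE-bla HEK293T cells settled 18 h at 37 C. Next, compound and 0.25 uM final NKH477 were applied for 3 h. Last, LiveBLAzer B/G substrate was loaded for 2 h at room temperature.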
# [19] = p53 small molecule agonists, cell-based qHTS assay: qHTS cell viability counter screen (AID 1963581); also: nearly all actives have a fitted effect of over 45% in size; also: potency is read from the fitted curve at half-maximal effect
# Summary of the method: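 ATP content measured by luminescence in HCT-116 p53RE-bla cells treated 16 h at 37 C, same wells as the reporter screen.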
# [20] = p53 small molecule agonists, cell-based qHTS assay with human liver microsomes: qHTS cell viability counter screen (AID 1963579); also: nearly all actives have a fitted effect of over 45% in size
# Summary of the method: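 Metabolically activated exposure: compounds, human liver microsomes and NADPH (0.5 mg/mL final apiece) were added to p53RE-bla cells seeded 5 h earlier, left 16 h at 37 C, and then assessed for viability by CellTiter-Glo luminescence.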
# Sequence of D(2) dopamine receptor (Homo sapiens) (P14416 whole entry, looked up): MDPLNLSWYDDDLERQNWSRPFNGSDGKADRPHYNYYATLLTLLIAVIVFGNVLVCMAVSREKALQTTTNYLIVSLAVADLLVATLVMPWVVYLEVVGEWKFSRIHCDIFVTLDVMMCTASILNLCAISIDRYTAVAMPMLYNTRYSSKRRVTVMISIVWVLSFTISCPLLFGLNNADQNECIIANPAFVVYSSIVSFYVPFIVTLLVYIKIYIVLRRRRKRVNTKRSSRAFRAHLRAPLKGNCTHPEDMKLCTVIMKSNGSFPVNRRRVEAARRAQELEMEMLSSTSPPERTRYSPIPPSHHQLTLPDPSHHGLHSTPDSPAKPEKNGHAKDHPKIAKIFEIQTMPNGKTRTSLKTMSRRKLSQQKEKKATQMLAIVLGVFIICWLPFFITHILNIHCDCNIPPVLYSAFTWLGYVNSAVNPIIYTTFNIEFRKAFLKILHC
# Sequence of Gonadotropin-releasing hormone receptor (Homo sapiens) (P30968 whole entry, looked up): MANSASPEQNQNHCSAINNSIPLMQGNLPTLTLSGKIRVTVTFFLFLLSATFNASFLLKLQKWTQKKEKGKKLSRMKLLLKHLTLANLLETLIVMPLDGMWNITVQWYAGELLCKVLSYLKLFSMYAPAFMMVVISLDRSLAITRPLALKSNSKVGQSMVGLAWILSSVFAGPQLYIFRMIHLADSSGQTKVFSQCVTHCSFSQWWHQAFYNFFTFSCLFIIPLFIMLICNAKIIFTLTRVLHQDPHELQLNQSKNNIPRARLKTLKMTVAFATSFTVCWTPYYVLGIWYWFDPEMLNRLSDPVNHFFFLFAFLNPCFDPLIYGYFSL
# Sequence of KiSS-1 receptor (Homo sapiens) (Q969F8 whole entry, looked up): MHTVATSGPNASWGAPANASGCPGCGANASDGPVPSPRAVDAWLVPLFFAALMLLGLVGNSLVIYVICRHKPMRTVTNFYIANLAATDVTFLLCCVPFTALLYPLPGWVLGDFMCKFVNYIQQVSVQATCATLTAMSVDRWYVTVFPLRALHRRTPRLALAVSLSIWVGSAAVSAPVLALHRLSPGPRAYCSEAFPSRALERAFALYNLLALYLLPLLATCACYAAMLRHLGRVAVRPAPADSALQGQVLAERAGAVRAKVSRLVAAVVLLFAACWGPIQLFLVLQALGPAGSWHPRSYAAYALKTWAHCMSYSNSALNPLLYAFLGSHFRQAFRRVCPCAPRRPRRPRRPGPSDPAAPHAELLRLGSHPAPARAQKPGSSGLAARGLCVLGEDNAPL
# Sequence of Muscarinic acetylcholine receptor M1 (Homo sapiens) (P11229 whole entry, looked up): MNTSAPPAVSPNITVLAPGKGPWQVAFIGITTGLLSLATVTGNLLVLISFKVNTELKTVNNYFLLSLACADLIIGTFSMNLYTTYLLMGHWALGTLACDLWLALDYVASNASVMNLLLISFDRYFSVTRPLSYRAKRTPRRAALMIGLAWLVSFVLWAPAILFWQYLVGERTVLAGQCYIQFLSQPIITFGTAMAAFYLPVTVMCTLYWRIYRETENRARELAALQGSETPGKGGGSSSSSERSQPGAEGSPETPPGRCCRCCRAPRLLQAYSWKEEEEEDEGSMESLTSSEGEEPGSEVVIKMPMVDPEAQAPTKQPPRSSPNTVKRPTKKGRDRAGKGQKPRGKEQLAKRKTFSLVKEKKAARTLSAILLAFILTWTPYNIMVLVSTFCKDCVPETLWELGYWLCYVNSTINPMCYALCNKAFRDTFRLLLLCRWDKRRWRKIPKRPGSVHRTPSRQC
# Sequence of 5-hydroxytryptamine receptor 2A (Homo sapiens) (P28223 whole entry, looked up): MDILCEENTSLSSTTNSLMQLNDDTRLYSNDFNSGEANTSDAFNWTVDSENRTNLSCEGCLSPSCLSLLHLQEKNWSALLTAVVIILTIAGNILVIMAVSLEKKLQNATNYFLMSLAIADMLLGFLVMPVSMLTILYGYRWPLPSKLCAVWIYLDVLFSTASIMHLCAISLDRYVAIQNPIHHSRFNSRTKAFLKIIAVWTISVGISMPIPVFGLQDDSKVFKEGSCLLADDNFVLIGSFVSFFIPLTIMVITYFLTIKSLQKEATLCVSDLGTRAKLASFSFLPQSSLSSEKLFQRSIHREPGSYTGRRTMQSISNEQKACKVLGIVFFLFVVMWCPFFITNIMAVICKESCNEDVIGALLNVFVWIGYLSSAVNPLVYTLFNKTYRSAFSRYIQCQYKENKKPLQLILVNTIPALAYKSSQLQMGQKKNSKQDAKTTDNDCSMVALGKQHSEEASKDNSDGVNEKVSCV
# Sequence of Beta-2 adrenergic receptor (Homo sapiens) (P07550 whole entry, looked up): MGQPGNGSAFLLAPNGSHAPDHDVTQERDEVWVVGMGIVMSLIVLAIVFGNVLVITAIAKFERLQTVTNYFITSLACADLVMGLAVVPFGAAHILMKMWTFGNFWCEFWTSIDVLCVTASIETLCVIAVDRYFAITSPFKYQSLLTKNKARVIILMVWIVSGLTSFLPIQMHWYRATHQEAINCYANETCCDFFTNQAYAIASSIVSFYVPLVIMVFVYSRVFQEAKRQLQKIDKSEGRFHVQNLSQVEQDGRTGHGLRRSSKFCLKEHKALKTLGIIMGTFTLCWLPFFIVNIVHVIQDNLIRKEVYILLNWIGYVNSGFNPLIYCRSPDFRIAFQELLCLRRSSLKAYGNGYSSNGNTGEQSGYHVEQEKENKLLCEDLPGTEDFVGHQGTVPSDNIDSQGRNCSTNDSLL
SMILES,Potency [1],Potency [2],Potency [3],Potency [4],Potency [5],Potency [6],Potency [7],Potency [8],Potency [9],Potency [10],Potency [11],Potency [12],Potency [13],Potency [14],Potency [15],Potency [16],Potency [17],Potency [18],Potency [19],Potency [20]
C[C@]12C=CC(=O)C=C1CC[C@@H]1[C@@H]2CC[C@@]2(C)[C@H]1CC[C@]2(C)O,inactive,inactive,inactive,inactive,inactive,inactive,inactive,inactive,inactive,inactive,inactive,inactive,inactive,inactive,inactive,,,,,
O=C=Nc1ccc(Cl)cc1,inactive,68.6 µM (active),inactive,inactive,inactive,inactive,inactive,inactive,inactive,inactive,inactive,inactive,inactive,,inactive,inactive,inactive,inactive,,
CC(C)OC(=O)C(O)(c1ccc(Cl)cc1)c1ccc(Cl)cc1,30.6 µM (active),inactive,inactive,inactive,inactive,inactive,inactive,,inactive,inactive,13.3 µM (active),inactive,,inactive,,,,,,
O=[Se]=O,inactive,inactive,inactive,inactive,inactive,inactive,inactive,inactive,,inactive,,inactive,inactive,inactive,inactive,,,inactive,inactive,
O=C1c2ccccc2C(=O)C1C(=O)C(c1ccccc1)c1ccc(Cl)cc1 (stereo not given),15.4 µM (active),inactive,17.4 µM (active),inactive,inactive,inactive,inactive,inactive,4.21 µM (active),49 µM (active),,inactive,inactive,inactive,inactive,inactive,,inactive,,
CCN1CCCC1CNC(=O)C(O)(c1ccccc1)c1ccccc1 (stereo not given),inactive,inactive,inactive,inactive,inactive,inactive,inactive,,,,0.0918 µM (active),inactive,inactive,inactive,inactive,inactive,inactive,inactive,inactive,
CCCOC(=O)Cc1ccc(OCC(=O)N(CC)CC)c(OC)c1,inactive,inactive,inactive,inactive,inactive,inactive,inactive,inactive,,inactive,inactive,inactive,inactive,0.282 µM (active),inactive,inactive,inactive,inactive,inactive,
CCC[CH2][Sn]([CH2]CCC)([CH2]CCC)[CH2]CCC,12.2 µM (active),15.4 µM (active),inactive,inactive,inactive,inactive,inactive,inactive,inactive,,inactive,inactive,48.6 µM (active),,38.6 µM (active),,,,40.8 µM (active),
Oc1ccc(Cl)c(Cl)c1Cl,inactive,inactive,inactive,inactive,inactive,inactive,inactive,inactive,inactive,inactive,,inactive,inactive,inactive,inactive,inactive,,inactive,inactive,
CC#C[C@]1(O)CC[C@H]2[C@@H]3C[C@H](C)C4=CC(=O)CC[C@]4(C)[C@H]3CC[C@@]21C,inactive,inactive,inactive,inactive,inactive,inactive,inactive,inactive,,inactive,inactive,inactive,inactive,inactive,inactive,inactive,,,inactive,
COc1ccc(C=O)cc1O,inactive,inactive,inactive,inactive,inactive,inactive,,inactive,inactive,inactive,,inactive,,inactive,inactive,inactive,inactive,inactive,inactive,inactive
O=CC(Br)(Br)Br,8.61 µM (active),3.05 µM (active),inactive,inactive,inactive,inactive,inactive,inactive,inactive,,inactive,inactive,,inactive,inactive,,,,inactive,
CNP(=O)(OC)Oc1ccc(C(C)(C)C)cc1Cl (stereo not given),inactive,48.6 µM (active),inactive,inactive,inactive,3.24 µM (active),,inactive,inactive,,inactive,,,inactive,inactive,inactive,inactive,inactive,inactive,inactive
CN(CCCC(O)c1cccnc1)N=O (stereo not given),inactive,inactive,inactive,inactive,inactive,inactive,inactive,inactive,inactive,,inactive,inactive,inactive,inactive,inactive,inactive,,inactive,,
CC(CC(C(N)=O)(c1ccccc1)c1ccccc1)N(C)C (stereo not given),inactive,inactive,inactive,inactive,inactive,inactive,inactive,,inactive,,0.0082 µM (active),inactive,inactive,inactive,inactive,inactive,inactive,inactive,,
CC(C)NCC(O)c1ccc(N)c(C#N)c1 (stereo not given),inactive,inactive,inactive,inactive,inactive,inactive,,inactive,18.3 µM (active),,inactive,inactive,,,0.0047 µM (active),inactive,,inactive,inactive,inactive
NCC1(CC(=O)O)CCCCC1,inactive,inactive,inactive,inactive,inactive,inactive,inactive,inactive,,,,,inactive,inactive,inactive,inactive,inactive,inactive,inactive,
